# Screening results from PubChem BioAssay.
# Only some compounds are listed: those with a hit (about 1.5% of all), similar ones and a draw of the others.
# BCLXL inh – Bcl-xL (human) inhibition | GST-Bcl-xL / FITC-Bim BH3 peptide fluorescence polarization | Q07817 | AID 2129 | actives 0.7% (n = 320,000) | inhibition, % at 10.9 µM;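 active = inhibition above the mean of all tested compounds plus 3 SD, cutoff set per campaign, cut at about 30% in these data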;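 note: 0% = DMSO wells and 100% = unlabeled Bim-BH3 peptide competitor; inhibitors lower millipolarization by displacing the labeled peptide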
# IDE cell activ – boosts human insulin-degrading enzyme activity in HEK cells; activation, % at 5.96 µM; FAbeta-B cleavage, fluorescence polarization; 0% vehicle, 100% cell-free pure enzyme wells; P14735; actives 0.073% (n = 340,000);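 active = activation above the mean of all tested compounds plus 3 SD, set per screening campaign, cut at about 17% in these data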
# MCL1 BIM primary – inhibitors of human MCL1 binding to BIM-BH3 peptide. Q07820. actives 0.68% (n = 320,000). AID 2057. inhibition, % at 10.9 µM. GST-MCL1 / FITC-Bim-BH3 fluorescence polarization;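 active = inhibition above the mean inhibition of all tested compounds plus 3 SD, set per campaign, cut at about 40% in these data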;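 note: 0% = DMSO wells and 100% = unlabeled Bim-BH3 peptide control; higher means more loss of mP so more displacement of Bim peptide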
# GLD-1 TGE inh – GLD-1-TGE RNA interaction inhibition (C. elegans); Q17339; purified GLD-1 + fluorescein TGE RNA, fluorescence polarization; inhibition, % at 5.96 µM; actives 0.44% (n = 320,000); AID 2280;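 active = percent inhibition above a per-plate cutoff, the plate mean of test compounds plus 3 SD, cut at about 30% in these data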;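 note: 0% = DMSO wells with GLD-1 and probe and 100% = wells lacking GLD-1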
# Target sequence (Q17339 whole entry, looked up): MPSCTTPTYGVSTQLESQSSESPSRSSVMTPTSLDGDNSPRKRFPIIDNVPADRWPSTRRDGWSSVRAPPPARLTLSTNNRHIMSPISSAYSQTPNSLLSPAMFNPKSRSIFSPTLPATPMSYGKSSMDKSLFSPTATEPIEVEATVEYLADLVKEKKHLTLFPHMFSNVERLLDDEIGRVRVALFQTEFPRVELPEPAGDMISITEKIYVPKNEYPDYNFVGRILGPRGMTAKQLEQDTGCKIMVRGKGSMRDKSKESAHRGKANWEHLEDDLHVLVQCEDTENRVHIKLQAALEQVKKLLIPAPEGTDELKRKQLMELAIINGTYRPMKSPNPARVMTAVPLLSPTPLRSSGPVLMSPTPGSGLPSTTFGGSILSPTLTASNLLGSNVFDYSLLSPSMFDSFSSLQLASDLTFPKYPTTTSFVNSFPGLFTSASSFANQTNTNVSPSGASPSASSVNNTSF
# IDE inh – inhibitors of human insulin-degrading enzyme in cells. HEK cells, FAbetaB cleavage, fluorescence polarization. P14735. AID 434962. actives 0.41% (n = 320,000). inhibition, % at 5.59 µM;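 active = percent inhibition above the average of all tested compounds plus 3 SD, set per screening campaign, cut at about 16% in these data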;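 note: IDE supplied by intact live HEK cells; FP after avidin binding of uncleaved biotin substrate so inhibition keeps polarization high; 0% = DMSO wells and 100% = 60 µM reference IDE inhibitor Ii1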
# MEX-5 binding – C. elegans MEX-5 TCR-2 RNA binding activity; MEX-5/FITC-TCR2 RNA binding, fluorescence polarization; stronger effect = lower value; activity score (negative = inhibition of binding), % at 10 µM; actives 0.38% (n = 300,000); AID 1832;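 active = inhibition past about -25% in most replicates, and total fluorescence under double the plate's negative control median, limit read from the data; inconclusive = replicates evenly split on the limit, or fluorescence at least double controls; inactive = too little inhibition in most replicates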;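 note: 0% = DMSO and -100% = 5 µM competing unlabeled TCR2 RNA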
# Bcl-xL conf – Bcl-xL (human) inhibition, MCL1 counter-screen confirmation; shares compounds with MCL1 BIM primary; GST-Bcl-xL / FITC-Bim BH3 peptide FP binding; inhibition, % at 10.9 µM; actives 54% (n = 1,700);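 active = inhibition above a cutoff equal to the mean inhibition of all tested compounds plus 3 SD, cut at about 30% in these data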;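 note: 0% = DMSO wells and 100% = unlabeled Bim BH3 control peptide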
# MCL1 inh confirm – MCL1-BIM-BH3 interaction inhibition, confirmation; shares compounds with MCL1 BIM primary; GST-MCL1 / FITC-Bim-BH3 fluorescence polarization; inhibition, % at 10.9 µM; actives 61% (n = 1,700);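 active = inhibition above the average of all tested compounds plus 3 SD, cut at about 40% in these data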;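 note: 0% = DMSO wells and 100% = unlabeled Bim-BH3 control peptide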
# An asterisk follows results filed as active; u = inconclusive; x = not tested or not shown; + = active, no number.
SMILES,BCLXL inh,IDE cell activ,MCL1 BIM primary,GLD-1 TGE inh,IDE inh,MEX-5 binding,Bcl-xL conf,MCL1 inh confirm
Cc1nnsc1-c1c(C(=O)N2CCOCC2)c(C)nn1-c1ccc(Cl)cc1,-2,1,-6,4,5,-1,x,x
CCc1ccc(C(C(=O)NC2CCCC2)N(C(=O)c2csnn2)C2CC2)cc1 (stereo not given),4,-2,10,9,1,1,x,x
Fc1ccc(C2=CC(c3ccco3)n3ncnc3N2)cc1 (stereo not given),152*,-5,181*,96*,1,-51*,11,22
CCOc1cccc(C2C(C(=O)c3ccc(C)o3)=C(O)C(=O)N2c2nccs2)c1 (stereo not given),121*,8,143*,143*,-3,-71*,156*,183*
Nc1cc(C(=O)O)c(N)c2c1C(=O)c1ccccc1C2=O,155*,6,180*,112*,1,-101*,161*,195*
CC(C)(C)OC(=O)NC(Cc1ccccc1)C(=O)N1CCC(C(=O)NCC(=O)Nc2ccc(F)cc2)CC1 (stereo not given),105*,6,122*,57*,-4,-57*,111*,141*
O=C(NN1C(=O)c2ccccc2NC1c1ccc([N+](=O)[O-])o1)c1ccc(Br)cc1 (stereo not given),10,5,9,0,5,1,x,x
Cc1ccc(-c2nnn(CC(=O)Nc3nnc(C(C)C)s3)n2)cc1,-4,7,5,1,-4,1,x,x
COC(=O)C1=C(CSc2nc3c(cc2C#N)CN(C)CC3)OC(N)=C(C#N)C1c1ccccc1F (stereo not given),86*,2,100*,48*,11,-5,23,21
COc1cccc(/C=N/n2c(SC)nnc2-c2ccccc2)c1OC,-2,1,-1,-6,-3,-5,x,x
O=C(COc1ccccc1)N[C@@H]1c2ccccc2CC[C@@H]1O,x,1,x,x,x,x,x,x
CCOC(=O)N1CCc2c(sc(NC(=O)CCS(=O)(=O)c3ccccc3)c2C(N)=O)C1,10,-1,48*,17,8,2,13,18
COc1ccc(/C(N)=N/OC(=O)CCCN2C(=O)c3ccccc3C2=O)cc1OC,-1,6,3,7,-8,2,x,x
Cc1cc(C=C2C(=O)c3ccccc3C2=O)c(C)n1C,51*,-2,71*,26,11,-3,34*,55*
COc1ccc(/C=N/NC(=O)c2nn(-c3ccccc3)c(=O)c3c(N)scc23)cc1,25,-2,41*,5,0,3,12,2
O=C(N/N=C/C=C/c1ccco1)c1ccncc1,8,-3,12,-1,0,-7,x,x
Oc1cccc2cc3cccc(O)c3c(O)c12,43*,-4,51*,25,-4,-2,43*,50*
CCCCn1c(=O)[nH]c2nc3cc(N)ccc3nc2c1=O,+,3,+,+,10,x,+,+
O=C(NN1C(=O)/C(=C/C=C/c2ccco2)SC1=S)c1ccncc1,46*,x,80*,4,2,-15,30*,45*
O=C(CN1C(=O)/C(=C/c2ccco2)SC1=S)NC1CCS(=O)(=O)C1 (stereo not given),44*,-5,64*,17,8,-12,20,31
CC(=O)Oc1cc2cccc(OC(C)=O)c(=O)c2c(OC(C)=O)c1OC(C)=O,81*,1,105*,14,4,-61*,29,36
O=C(NCC(c1ccco1)N1CCCC1)c1cc2ccccc2s1 (stereo not given),1,4,2,-2,-7,x,x,x
CC1OC23CCCCC2C(C#N)(C(=N)O3)C1(C#N)C#N (stereo not given),26,3,21,15,3,1,x,x
O=C(O)CCNc1ccc(NCCC(=O)O)c2c1C(=O)c1ccccc1C2=O,114*,1,154*,77*,1,-55*,102*,130*
Cc1cc2nc3c(=O)n(CCc4ccccc4)c(=O)[nH]c3nc2cc1N,+,-22,+,189*,13,u,190*,+
SMILES,BCLXL inh,IDE cell activ,MCL1 BIM primary,GLD-1 TGE inh,IDE inh,MEX-5 binding,Bcl-xL conf,MCL1 inh confirm
CCOC(=O)Cn1c(=O)c(-c2ccccc2N)nc2ccccc21,1,4,6,-5,-4,1,x,x
CCCOc1ccccc1-c1nc2c([nH]1)c(=O)[nH]c(=O)n2C,35*,-5,32,15,7,-9,x,x
O=C(CCCN1C(=O)/C(=C\c2cccs2)SC1=S)Nc1ccc(O)cc1C(=O)O,17,1,19,-3,-2,-1,x,x
CC(=O)C1=C(c2ccccc2)NC(=O)NC1c1ccc(O)c(O)c1 (stereo not given),13,3,81*,7,-7,-29*,23,36
CCOc1ccc(/C=C2\CCCc3c2nc2ccccc2c3C(=O)O)cc1OC,176*,48*,+,150*,-36,u,183*,+
CC(=O)c1ccc(NC(=O)C(C)O/N=C(\N)c2ccccc2)cc1 (stereo not given),x,3,x,5,1,x,x,x
CC(=O)N1c2ccccc2C(=O)C1N1CCCCC1 (stereo not given),65*,5,69*,58*,4,-4,52*,63*
CC(Oc1ccc(F)cc1)C(=O)Nc1cccc(-c2nn[nH]n2)c1 (stereo not given),13,1,41*,3,-2,-3,-4,-23
Cc1oc(-c2cccs2)nc1CN1CCN(C(C)C)C(CCO)C1 (stereo not given),5,4,49*,-4,1,-3,5,-1
O=C(c1noc2c1CCCC2)N1CCCC(N2CCN(c3ccccc3F)CC2)C1 (stereo not given),-5,0,4,4,0,2,x,x
CNC(=O)c1cc(C(=O)c2ccc(C(F)(F)F)cc2F)c[nH]1,4,10,66*,2,1,1,2,6
O=C(NC1CCSc2ccccc21)c1c(F)cccc1Cl (stereo not given),2,-1,2,-8,-5,1,x,x
CCCSC1=N/C(=C\c2ccc([N+](=O)[O-])o2)C(=O)S1,x,-4,x,x,x,x,x,x
O=C(c1ccccc1)C1CCN(C(=O)c2c(F)cccc2F)CC1,3,1,0,1,6,3,x,x
COc1ccc(Cl)cc1CN1CCN(c2nc(C)cc(C)c2C#N)CC1,78*,2,85*,14,1,-18,57*,82*
CCOC(=O)c1c(NC(=O)C2=COCCO2)sc2c1CCN(C(=O)OC)C2,7,4,-1,1,-7,0,x,x
